# Screening results deposited in PubChem BioAssay by National Center for Advancing Translational Sciences (NCATS).
# Pf growth 96h – P. falciparum growth inhibition at 96 hour, primary screen for plastid delayed-death inhibitors; P. falciparum luciferase reporter growth, 96 h; Potency, µM (highest dose often 28.7 µM), without a hit: at the top dose activity change, negative = inhibition, hits mostly inhibitors; 6.9% of 320,000 active; AID 504834; also: % is scaled to controls: 0 for no effect and ±100 for the full control effect
#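 P. falciparum expressing integrated firefly luciferase grown in erythrocytes (2% hematocrit, 0.05% parasitemia final) with compounds for 96 hours at 37 C, 5% CO2. Growth inhibition read as loss of luminescence after adding luciferase detection reagent.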
# Pf growth 48h – inhibits P. falciparum growth in the first generation, 48 h; P. falciparum luciferase growth in erythrocytes, 48 h; Potency, µM (doses to about 28.7 µM), for the others: top-dose activity change, negative = inhibition, usual class: inhibitors; 5.9% of 310,000 active; also: % is scaled to controls: 0 for no effect and ±100 for the full control effect
#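 In quantitative HTS format, infected erythrocytes bearing luciferase-reporter parasites were treated for a single generation at 37 C. Luminescence after adding detection reagent served as the growth measure.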
# Vaccinia Venus – inhibitors of vaccinia virus (Venus reporter) | Vaccinia virus Venus reporter expression, fluorescence | Potency, µM (doses to about 36.5 µM), inactives show at the highest dose activity change, negative = inhibition, most hits filed as inhibitors | 0.46% of 330,000 active | AID 720580; calls by dose curve; tested in A549 cells; also: % is scaled to controls: 0 for no effect and ±100 for the full control effect; nearly all actives have a fitted effect of over 30% in size
# NS1 function inh – influenza NS1 inhibition | Potency, µM (top dose mostly 46.1 µM), without a hit: at the highest dose activity, positive = more growth | 0.4% of 270,000 active | AID 2326; calls by dose curve; also: actives are rising curves; nearly all actives have a fitted effect of over 50% in size
#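 Growth recovery, yeast-based: influenza A NS1 expressed in S. cerevisiae causes slow growth, and suppressors are detected by OD600. The parent strain without NS1 is used as positive control.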
# HCV inhibitor – inhibitors of hepatitis C virus infection; Huh7.5.1 HCVcc-Cre infection, luciferase reporter, 44 h; Potency, µM (series often up to 41.8 µM), inactives show top-dose activity change, negative = inhibition, usual class: inhibitors; 3.4% of 340,000 active; also: % is scaled to controls: 0 for no effect and ±100 for the full control effect
#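 Cells (1,000/well) were plated 4 h before compound, then infected with HCVcc-Cre virus (~0.5 moi). After 44 h further culture, infection was read as luciferase luminescence following a 15 min substrate incubation at room temperature.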
# VACV mCherry inh – vaccinia inhibition (mCherry reporter) | 0.63% of 310,000 active | Vaccinia virus mCherry reporter infection, fluorescence | Potency, µM (top dose mostly 36.5 µM), for the others: at the top dose activity change, negative = inhibition, usual class: inhibitors; calls by dose curve; tested in A549 cells; also: % is scaled to controls: 0 for no effect and ±100 for the full control effect; nearly all actives have a fitted effect of over 35% in size
# * hit, by the source's call; i = inactive; ? = inconclusive; . = not tested or not shown; [ ] = remark or other dose. Most compounds without a hit are left out; they make up all but 11% or so of the library. Unless noted, calls follow the shape of the dose curve; as a rule, active = well fitted inhibition curve with a large enough effect; inconclusive = small, poorly fitted or top-dose-only effect, or another doubt; inactive = no such curve, though single readings can be large or run the other way. Potency is read from the fitted curve at half-maximal effect.
SMILES,Pf growth 96h,Pf growth 48h,Vaccinia Venus,NS1 function inh,HCV inhibitor,VACV mCherry inh
O=C(O)c1ccc(COc2ccccc2/C=C2\NC(=O)N(Cc3ccccc3)C2=O)cc1,?,?,-10%,.,-3%,i
Cc1nn2c(nc(N3CCOCC3)c3ccccc32)c1C=C(C#N)C#N,23%,6%,-12%,-6%,-5%,-17%
COCC(=O)N(Cc1cc2cc(C)ccc2[nH]c1=O)c1cccc(C)c1C,318%,-21%,-20%,26%,-7%,i
CCC(=O)Nc1ccc(N2CCC(C)CC2)cc1,10µM*,-17%,-6%,-1%,7%,-25%
CN(C)CCN(Cc1ccco1)S(=O)(=O)c1csc(C(N)=O)c1,8.3µM*,23%,.,-10%,12%,.
C=CCn1c2ccccc2c2nnc(SCCN3CCOCC3)nc21,?,?,.,1%,-22%,.
COc1cccc(-n2cc(CN(C)Cc3nc(Cc4ccccc4)no3)cn2)c1,?,24%,-14%,-4%,3%,i
COc1cccc(NC(=O)C2CCN(Cc3cnn(-c4ccccc4)c3-n3cccc3)CC2)c1,?,.,.,10%,11µM*,.
CN1CCN(c2nc3cc(N4CCOCC4)ccc3s2)CC1,.,.,-14%,.,.,-8%
COc1cc(C(=O)Nc2cccc(NC(=O)c3ccccc3)c2)cc(OC)c1OC,?,?,.,1%,?,.
O=C(N/N=C/C=C\c1ccccc1[N+](=O)[O-])c1ccccn1,91%,110%,2%,-21%,9%,0%
CCOc1ccc(CN(C)C(=O)c2ccc(S(=O)(=O)N(C)c3ccccc3OC)cc2)cc1,?,13µM*,.,.,11µM*,.
O=C(Nc1cccc(-n2cccn2)c1)C1CCCN(Cc2cccc(F)c2F)C1 (stereo not given),11%,-8%,-28%,-13%,?,-15%
O=C(CCl)Nc1cc(-c2ccccc2)nn1-c1ccccc1,6.6µM*,.,.,-108%,14µM*,.
CCOc1ccc(-c2csc3ncnc(Nc4cccc(O)c4)c23)cc1,.,.,-4%,.,.,-21%
COc1ccc(NC(=O)c2cccnc2NCCc2ccccc2)cc1,1.5µM*,?,-4%,-6%,?,-15%
Cc1ccc(NS(=O)(=O)c2cc(OCC(N)=O)c(C)cc2Cl)cc1C,?,12µM*,-26%,2%,?,-30%
Cc1cc(Nc2cccc(F)c2)nc(NCc2ccccc2)n1,?,0.37µM*,?,-17%,?,13µM*
Cc1ccc(S(=O)(=O)N2c3ccccc3CC2C)cc1 (stereo not given),7%,-15%,?,-4%,-29%,-29%
COc1ccc(CN(Cc2cccn2C)S(=O)(=O)c2cccc(C(F)(F)F)c2)cc1,?,12µM*,.,0%,?,.
N#CCCn1nc(-c2ccc(Cl)cc2)cc1Nc1ccccc1NC(=O)C(F)(F)F,12µM*,-7%,-5%,-34%,-9%,-13%
CC1CCN(S(=O)(=O)c2ccc3ncn(CC(=O)Nc4ccccc4C(F)(F)F)c(=O)c3c2)CC1,.,.,-8%,.,.,-4%
CCCc1nc2ccccc2c(=O)n1/N=C/c1ccc(O)cc1,?,12µM*,?,-8%,?,.
O=S1(=O)N[C@H](Cc2ccccc2)COc2cccc(N3CCSCC3)c21,.,.,1%,.,.,4%
Clc1cccc(CNc2nnnn2-c2ccccc2)c1,15µM*,?,-23%,-1%,?,-25%
SMILES,Pf growth 96h,Pf growth 48h,Vaccinia Venus,NS1 function inh,HCV inhibitor,VACV mCherry inh
Cc1ccccc1OC(=O)c1cccnc1,?,8%,.,4%,12%,.
CCn1cc(C(=O)NCCCOC(C)C)c(=O)c2cc(S(=O)(=O)N(C)C3CCCCC3)ccc21,.,.,-13%,.,.,-24%
O=c1c(Cc2ccc(F)cc2)c(O)ccn1Cc1cccc(Cl)c1,13µM*,12µM*,-21%,-3%,9%,.
Cc1ccsc1/C=C/C1=Cc2c(sc(NC(=O)CSc3n[nH]c(N)n3)c2C#N)C(C)(C)C1,8.3µM*,.,?,23%,11µM*,?
O=C(Nc1ccc(Cl)cc1C(F)(F)F)C(Sc1nnc(-c2cccs2)o1)c1ccccc1 (stereo not given),?,6%,?,25%,?,?
Cc1nn(Cc2ccc(F)cc2)c(Cl)c1/C=N/NC(=O)c1ccccc1,?,?,0%,-4%,-21%,-4%
Cc1ccc(-n2cc(CNC(C)Cn3cncn3)c(-c3ccc(F)cc3)n2)cc1 (stereo not given),11%,7.4µM*,?,-5%,-7%,-20%
COC(=O)[C@]1(C)N[C@H](CN(C)S(=O)(=O)c2ccc(OC(F)(F)F)cc2)[C@@H]2C(=O)N(C)C(=O)[C@@H]21,.,.,0%,.,9%,-16%
CC(C)CC(=O)OC1C(N2CCOCC2)c2c(ccc(/C=C/C(=O)N3CCOCC3)c2O)OC1(C)C (stereo not given),2.6µM*,?,-7%,-4%,21%,i
CC(C)CNC(=O)CSc1ccc(S(=O)(=O)N(C)C2CCCCC2)cn1,-13%,9.3µM*,-14%,.,10%,-1%
CCOC(=O)N1CCN(Cc2cc(Cl)c3cccnc3c2O)CC1,23%,2.6µM*,?,-50%,4µM*,?
CCN(CC)S(=O)(=O)c1cc(NC(=O)CSc2nc3c(cc2C#N)C(=O)CC(C)(C)C3)ccc1C,2.6µM*,3.7µM*,-15%,13%,?,-27%
CC1(C)CC[C@]2(C(=O)O[C@@H]3OC(CO)[C@@H](O)[C@H](O)[C@H]3O)CC[C@]3(C)C(=CCC4[C@@]5(C)CC[C@H](O[C@@H]6OC(C(=O)O)[C@@H](O)[C@H](O)[C@H]6O)C(C)(C)C5CC[C@]43C)[C@@H]2C1 (stereo not given in full),.,.,?,.,4%,-2%
Cc1cc(C[n+]2ncsc2N)c2ncccc2c1,-90%,-36%,9%,-1%,-19%,-14%
Clc1ccc(-c2nnc(Sc3nc4ccccc4o3)c3ccccc23)cc1,8%,37%,?,-2%,-28%,14µM*
COc1ccc(C2C3C(=O)N(Cc4ccccc4)C(=O)C3ON2c2ccccc2)c(OC)c1OC (stereo not given),?,?,-28%,24%,?,.
CCOc1ccc(C(C)=O)cc1CN1C(=O)NC2(CCCCCCC2)C1=O,?,12µM*,-13%,-7%,-21%,-1%
O=C(O)c1cccc(-c2ccc3c(c2)OCO3)c1,3.7µM*,7%,.,-66%,15%,.
